Out of some 53,000 sequences screened, about 3,700 (7%) were called active. Only a selection was taken, and actives are over-represented in it overall. Values without a mark were called inactive.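 Rule for the calls: active = gene knockdowns whose robust z-score for IL-1 alpha signal is at least 2 or at most -2, so actives lie on both sides; inactive = the rest.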

A short description of the experiment: Components of the Cytosolic LPS Sensing Pathway: Gene Identification via Genome-wide siRNA Screen.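 Note: robust z of the log signal after scaling to non-targeting control siRNA wells of the plate.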 The note with it: RAW264.7 macrophages, IL-1a HTRF, actives lie on both sides, screened at 100 nM (by protocol), cells primed 5 h with Pam3CSK4 first. The essentials:
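Cells (RAW264.7, 1×10^4 per well) were transfected with siRNA at 100 nM and cultured 48h at 37 degrees C. Pam3CSK4 was added for 5 hours; LipidA transfection followed for 24 hour. IL-1a was then measured by HTRF.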
In general terms: Time-resolved FRET reads energy transfer from a long-lived donor to a nearby acceptor.
With CGAGAUAGAGUCUGGAAUUTT against 1700092C17Rik, the z-score was 3.91 (active).

As for CCUUAAACUUGGCCGAGGUTT against Trmt112, the z-score was 0.748.

Take GGUUAGCCUACUCUCUAAUTT against Tomm22: the z-score is 0.501.

Regarding CGAACAAGCCAUGUUUACATT against Gvin1, the z-score was 0.811.

With GGGAAGAAAAUCAAACUCATT against Fabp1, the z-score was 0.504.

On to GCCUUAAGAGAUGUAUUUCTT against Vmn1r33, for which the z-score was -0.042.

Consider CCGUCAUCACUGAUCAGUUTT against Olfr684, for which the z-score is 2.7 (active).

GCGAGAGAUGAAAUGGGUGTT against Tbc1d10c: the z-score was 1.07.

On to CCACCCUGUGAAAAAGUCATT against Ccr3, for which the z-score is -1.08.

As for GGAGAUUGAGAACACAAGCTT against Hipk2, the z-score is 2.37 (active).

Regarding GGAAGAUGUAUUCUUCUCCTT against Gemin4, the z-score was 0.499.

For the sequence GGUCAAGGUAGGCAAUGAATT against Stau2, the z-score was -2.32 (active).

Regarding GGUUGUAUUGGAUAUCAAGTT against Ceacam2, the z-score was 0.953.

GCGAAUUGGAACAGCUGACTT against Sh3glb1: the z-score was -0.982.

As for GGACAAAACUAAACAGCAATT against Smarcal1, the z-score was -0.662.

In the case of CCACAUACUCUAAUGAAGUTT against Casp1, the z-score is 0.176.

On to GCUAGACCAGAAGAAAGUATT against Gid8, for which the z-score was -1.65.

In the case of GGCUAUGAAAGUGACAAUCTT against Tsen15, the z-score was -2.74 (active).

Regarding GGACCUUCUUCAAGAAAGUTT against Olfr430, the z-score is 0.0987.

Regarding “GGAACAGUCGGCCAUUUAATT against Tmem98”, the z-score is -0.553.

Take GCAAGAUUCAGAGUGCAGCTT against Txlng: the z-score was -1.09.

As for GGGCUAUUAAAUGAUUUCATT against Pax1, the z-score is 5 (active).

On to GGUGGACUUGUACCUCUUCTT against Tnks, for which the z-score is -0.0808.

For the sequence GGGAAGUGCAUGCUCAUCUTT against Smarcal1, the z-score was -0.187.

As to GGAUGUAGAUGUUGGUUUUTT against Kcnj14, the z-score is 2.52 (active).

As for CCGCUGUUUUCAACUGUGCTT against Asb10, the z-score was -0.773.

For the sequence GGCAGACAUCACAAUGGCUTT against Hemgn, the z-score is -0.201.

In the case of GGAUGAAAGUUGUAUGUAUTT against Ctsk, the z-score is -0.606.

With CCACCUUGGUCUAAUUUCUTT against Slitrk4, the z-score was -2.06 (active).

As to GGCAUCACUGGUAAACAUUTT against Frzb, the z-score was -0.196.

In the case of GGAGGUUUUACUCAAACAUTT against Sec14l2, the z-score was 1.35.

With “GCACUUAGACUAUUCCAGGTT against Tph2”, the z-score was -0.118.

In the case of GCCCAUUAUGAAACUGAAGTT against Nfatc3, the z-score is 1.45.

Consider GGCACAUCUCCCUAACACUTT against Mvb12b, for which the z-score is -2.02 (active).

Consider GGAAAUACCCUGAUAGCCATT against Etl4, for which the z-score was 0.215.

GGUGUACAGAUCUGUCUGGTT against Dkk1: the z-score was 2.33 (active).

Regarding GCGACCAUUUCGUUUUAGUTT against Frat1, the z-score was 1.07.

Take GGCUAUAAUGAACCAGCUGTT against Ubr3: the z-score was -0.208.

On to CCGAUUUCCACAUCUGUCATT against Fam104a, for which the z-score is -2.45 (active).

Consider GAGCUGGGAGGUUUCACAGTT against Tspo, for which the z-score was -1.42.

CCACCCUUCUUCUAUCGAATT against Ybx2: the z-score was -1.11.

With GCUUAUAGAAAACCAGUAATT against Foxd1, the z-score was 0.317.

Regarding GGCUGUCAUACUUUCAGGGTT against Hyal5, the z-score is 2.51 (active).

Take CCUCAUCGAAUUCGAUACCTT against Arrb2: the z-score was -0.181.

With GGGCUCACUCUGUCUCUACTT against Rpp25l, the z-score is -0.378.

With GGAAGAGACUUAUAAUGGUTT against Olfr1214, the z-score was 1.28.

In the case of GGAAGUGCUCUGCUGUACATT against Eml6, the z-score is 0.655.

In the case of GCCAGUGGAUGUUCAGAAUTT against Ccdc73, the z-score was 0.019.

With CCUACGAGUUUUGCAUUUATT against Slc25a51, the z-score was -2.46 (active).

In the case of GGAAAAUCUUGACUUCAUCTT against Cbwd1, the z-score was -0.316.

Consider CCUUCUAUUCACUUUACCATT against Vmn1r87, for which the z-score was -0.907.

Turning to CGAGAAGUGCUGACUCAAUTT against Map2k3os, the z-score is 0.563.

For the sequence GCCAGACAAGCCUCAUUGATT against Ncapd2, the z-score was -2.2 (active).

Regarding GGGAAACUCUGUCCAAUUGTT against Eif2d, the z-score was 0.402.

Turning to CCGAACCUUCAGCUACACATT against Keap1, the z-score was 0.0133.

Take GGGAGCAAAGAGGAACAGCTT against Fis1: the z-score was -0.73.

Take GGCAAGAAGGACAAUGAGUTT against Mb21d2: the z-score was -2.82 (active).

Consider GGAGCUGAUGGUUGAAUGUTT against Ehbp1, for which the z-score was 0.177.

On to GGCCUUGAAUGAGCAUCAUTT against Krr1, for which the z-score was 0.548.

For the sequence GGAACUGCCCAGUUCUUAATT against Ppan, the z-score was 0.424.

On to GCAAAUGUCUCGGAAAGAATT against Cdk11b, for which the z-score is -2.18 (active).

As to GGUGUCACGACAAACAUUCTT against Fam83h, the z-score was -1.6.

Take GCUGAUUGCCUCGGAGAAUTT against Shmt1: the z-score was -0.0766.

As to GGAAUCCUGGAUUGAGGAATT against Rhod, the z-score is 0.394.

On to CCUACUCGUCUCUUUCACCTT against Tlcd1, for which the z-score is 0.158.

Consider CGAUGUACUCCAUGUUGGGTT against Bpifb6, for which the z-score is 3.47 (active).

For the sequence GGGAAAAGCAAACACUAAUTT against C1d, the z-score was -1.84.

With GGCAAACCUGCUUUCAUGGTT against Smc5, the z-score was 0.282.

For the sequence CCUAAUGUACACUAACUAUTT against Hsd17b14, the z-score was 1.84.

Consider GGGAUUAAAAUCCUAUCUUTT against Eva1a, for which the z-score is 0.857.

On to GGAACUCCAACAGGACUUUTT against Slc26a9, for which the z-score is -0.565.

On to GGUGAUUAGCAAUCAUCAGTT against Zfp942, for which the z-score is -0.295.

Consider GGAAAUCAAGCUGAAGUUATT against Eqtn, for which the z-score is 0.231.

With CCUCAUUCAGAGUAUAUAGTT against Vwa3a, the z-score is -0.469.

For GGGCCAAAUUUGAAUCCCUTT against Rcan1, the z-score is -2.09 (active).

Take GCAAGAAGGGACACAGUUUTT against Plk1: the z-score was 0.276.

With GGCUGGAUUAUUUUUUCUUTT against Usp4, the z-score was 0.921.

GGACCAUGUUAGAGCAUGCTT against Traf2: the z-score is -2.36 (active).

As for CCUACUACACCACUUGGGUTT against Dpm2, the z-score was 0.365.

Regarding GGAUGAUGAGCUGAACUUUTT against Mgrn1, the z-score is -0.897.

As for GGAUACGAGACAAUGAGAATT against Kctd2, the z-score is -0.404.

On to “GGCAUAUGUUGAAACUAUUTT against Sel1l3”, for which the z-score is 1.29.

GGCCAUCUAAAAAUAGUAATT against Ccdc171: the z-score was 0.707.

Turning to GCGCAUGAGUGCAAGGAUUTT against Prdm16, the z-score was 0.265.

For the sequence CCUUGUUUUUCACAAAUCATT against Usp7, the z-score was -0.182.

For GGACGAGGACCAGCUAGAATT against Txn2, the z-score is -2.07 (active).

As to GGUCACACCCACCAUUACGTT against Serpina11, the z-score is -0.765.

For CCUCAUUCAGGGAGUUCCATT against 2200002J24Rik, the z-score was -1.52.

In the case of CCCUAUGCAAUAUCAAAAUTT against Hnrnpa1, the z-score was 1.22.

With “GGUUUCCAGUAAGAUCUUATT against Mdn1”, the z-score was 2.21 (active).

GGGACUGGAAUUGACAUCCTT against Trpm4: the z-score was -1.38.

As to GGAGCAGUCUAUCUUUGGUTT against Dbn1, the z-score was 1.3.

In the case of GGAAGAAAUGUCAUCACAATT against Heph, the z-score is 0.193.

As for GCCUGACAAUAGUCAUUUCTT against Olfr985, the z-score is -2.03 (active).

Consider GGCGAGAGAGAUGAGUAAATT against Smim3, for which the z-score was -1.63.

As for CCUGUAGGUGGAAUAAACATT against Awat2, the z-score was -2.28 (active).

In the case of GCAGUCUUCCCUCAUCCUUTT against Cox8a, the z-score was 1.74.

For GGCAAUGCUGUCCUACUAUTT against Map2k5, the z-score is -1.19.

As to GGAGUUAGAAACUCAUUUUTT against Ppargc1b, the z-score was 1.5.

On to GCAGAACACCGCUGGAAGUTT against Pard3, for which the z-score is 3.14 (active).

For GGCAUGUGGUUGAAGGCCUTT against Fank1, the z-score was -0.337.

With “CCUGCUUACCAAAGAAUCCTT against Klf11”, the z-score was -0.884.

As to GGAGAUCGAUGGAGACUUCTT against Sftpa1, the z-score was -0.773.

On to GGCCAUCAGUGUGGAAUGUTT against BC004004, for which the z-score is -0.19.

Take CGUGAUUUCAUGCUGUGGCTT against Tal2: the z-score is -2.19 (active).

As to CCAGAGUAAUUCAUCAUACTT against Agxt, the z-score was 0.172.

CCGUUUACUUCGUCCAAGUTT against Crlf1: the z-score is -0.134.

CGUUUCUCAGCAAACUUACTT against Il17a: the z-score was 0.669.

Values taken from PubChem BioAssay AID1508600 (Functional Genomics Laboratory (NCATS/FGL), 2020).
